# Several values for one entry are separate records, joined by “and”; a condition that tells them apart may be missing. Identical values can stand only once. The whole screen tested about 16,000 compounds, of which about 2,600 (16%) were called active. Roughly 20% stayed inconclusive and do not appear here. The call rests on the fitted dose curve; in most records, active means well fitted curve in the direction sought with a large enough effect; inconclusive means small, poorly fitted or top-dose-only effect, or effect the other way; inactive means no such curve, though single readings can be large or run the other way. The list is a sample of the results. Some compounds were tested as several samples or in several runs, with calls that do not always agree.
# Biological target: Cytochrome P450 2D6 (Homo sapiens) (UniProt P10635)
# Assay: Cytochrome panel assay with activity outcomes
# Conditions: recombinant CYP, pro-luciferin dealkylation, luminescence, p450-cyp2d6; series mostly up to 57.1 µM; activity, negative = inhibition: at the top concentration
# On the % scale 0 is the no-effect control and ±100 the full control effect.
# Sequence of Cytochrome P450 2D6 (Homo sapiens) (P10635 whole entry, looked up): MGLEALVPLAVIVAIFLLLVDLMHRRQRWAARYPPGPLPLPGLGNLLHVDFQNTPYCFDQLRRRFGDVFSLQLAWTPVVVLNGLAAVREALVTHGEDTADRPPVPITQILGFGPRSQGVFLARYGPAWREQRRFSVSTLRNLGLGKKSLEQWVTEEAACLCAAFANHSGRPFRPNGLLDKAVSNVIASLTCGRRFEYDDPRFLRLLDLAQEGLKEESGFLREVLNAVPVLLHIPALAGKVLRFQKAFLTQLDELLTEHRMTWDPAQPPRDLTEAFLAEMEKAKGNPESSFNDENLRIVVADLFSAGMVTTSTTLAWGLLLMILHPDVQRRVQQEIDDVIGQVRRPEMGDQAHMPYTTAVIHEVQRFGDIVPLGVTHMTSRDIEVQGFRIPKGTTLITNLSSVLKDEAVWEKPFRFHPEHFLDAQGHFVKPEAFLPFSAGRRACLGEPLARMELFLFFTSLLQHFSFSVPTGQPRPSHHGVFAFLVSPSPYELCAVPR
SMILES,"activity, negative = inhibition",AC50
CNc1nc(Cl)nc(NC(C)(C)C)n1,22.1% (inactive),–
COc1ccc(C(=O)NC(=S)NC(C)C)cc1Br,-8.27% (inactive),–
Nc1ncncc1-c1ccc([N+](=O)[O-])cc1,9.87% (inactive),–
CCNc1ncc2nc(CCc3ccccc3)c(=O)n(-c3ccccc3)c2n1,–,0.1 µM (active)
Cc1ccc(C(=O)Nc2ccccc2Oc2ccccc2)cc1[N+](=O)[O-],-27% (inactive),–
O=C(c1ccc(Cl)cc1)N1CCN(C(=O)c2ccco2)CC1,7.09% (inactive),–
Cc1ccc(S(=O)(=O)N[C@@H]2COC(=O)C/C=C\[C@H](C)COC(=O)N[C@@H](C)C(=O)C/C=C\[C@H]2C)cc1,2.75% [at 11.4 µM] (inactive),–
Cc1onc(-c2ccccc2)c1C(=O)NC(CC(=O)O)c1ccc(OC(C)C)cc1 (stereo not drawn),3.77% (inactive),–
Cc1cc(NC(=O)C2CCCCC2)nc2c1c(=O)oc1ccccc12,–,20 µM (active)
CNCC[C@H](Oc1ccccc1OC)c1ccccc1,–,1.26 µM (active) and inactive
Cc1cc2cc3c(C)cc(=O)oc3c(C)c2o1,2.76% [at 25.6 µM] (inactive),–
O=C(O)c1ccccc1C(=O)Nc1nccs1,-21.5% (inactive),–
O=C(CCc1nc2ccccc2c(=O)[nH]1)OCC(=O)N1CCN(S(=O)(=O)c2ccccc2)CC1,-21.3% (inactive),–
O=C(O)CN=C1NC2(CCCC2)Cc2ccccc21,6.94% (inactive),–
CC(=O)c1sc(NC(=O)C(C)C)nc1C,1.86% (inactive),–
O=C(NCCOc1nc(N2CCOCC2)nc(N2CCOCC2)n1)Nc1ccccc1,6.07% (inactive),–
c1ccc2c(Nc3ccncc3)nc(-c3ccc4c(c3)OCO4)nc2c1,–,20 µM (active)
CSc1ccccc1N1CCN(C(=O)Nc2ccc3c(c2)NC(=O)CO3)CC1,7.94% (inactive),–
N#Cc1nc(-c2ccc(F)cc2)oc1N1CCCC1,-17.6% (inactive),–
COc1cccc(/C(O)=C2/C(=O)C(=O)N(c3ccccn3)C2c2ccc(OC)c(OC)c2)c1 (stereo not drawn),-0.578% (inactive),–
CCOC(=O)C1=C(C)N=C2c3ccccc3C(=O)C2C1c1ccc(C)cc1 (stereo not drawn),-2% (inactive),–
COc1ccc(Cl)cc1NC(=O)NCCCl,10.6% (inactive),–
[O-][N+](CCO)(CCO)c1ncnc2nc[nH]c12,-0.262% [at 11.4 µM] (inactive),–
Cn1c(=O)c2[nH]c(CCC(=O)O)nc2n(C)c1=O,-4.99% [at 11.4 µM] (inactive),–

SMILES,"activity, negative = inhibition",AC50
O=C1C2CCCN2c2ccc(S(=O)(=O)N3CCOCC3)cc2N1Cc1cccc(C(F)(F)F)c1 (stereo not drawn),-28.2% (inactive),–
CC[C@@H](CS(=O)(=O)O)[N+](=O)[O-],2.2% [at 11.4 µM] (inactive),–
Oc1cc(O)c2c(c1)O[C@H](c1ccc(O)c(O)c1)[C@@H](O)[C@@H]2c1c(O)cc(O)c2c1O[C@@H](c1ccc(O)c(O)c1)[C@H](O)C2,-5.15% [at 11.4 µM] (inactive),–
Cc1cc(N)ccc1NC(=O)c1ccccc1,14% (inactive),–
Cc1ccccc1-c1nc(N(C)C)c2ccccc2n1,–,12.6 µM (active)
Cc1cc(C(=O)CC#N)c(C)n1CC(F)(F)F,8.26% (inactive),–
CC(C)CC(C(=O)NCC1CCCO1)N(C(=O)Cn1nnc(-c2ccc(F)cc2)n1)c1cccc(C(F)(F)F)c1 (stereo not drawn),–,12.6 µM (active)
Nc1nc(Cl)nc2c1ncn2[C@@H]1O[C@@H](CO)[C@@H](O)[C@H]1O,-1.08% (inactive),–
O=C(NCCCN1CCN(c2ccccc2F)CC1)C1CCC(=O)N1C1CCCCC1 (stereo not drawn),-17.4% (inactive),–
N#C/C(=C(\O)C(=O)O)c1ccc(-c2cccc3ccccc23)cc1,14.5% [at 11.4 µM] (inactive),–
CCOc1c2ccc(C(=O)NCCCCc3ccccc3)cc2nn1CC,–,0.794 µM (active)
CC(C)(C)C(=O)NNC(=O)CCCOc1ccc(Cl)cc1Cl,-11.2% (inactive),–
CC(C)=CCC/C(C)=C/CO/N=C1/C[C@@H](O)[C@@H](O)[C@@H]2[C@@H]3C(=O)N(C(C)(C)C)C(=O)[C@H]3CC[C@@H]12,6.78% [at 11.4 µM] (inactive),–
S=C(Nc1ccc2c(c1)Cc1ccccc1-2)Nc1ccc2c(c1)Cc1ccccc1-2,1.03% [at 11.4 µM] (inactive),–
COc1c(F)c(F)c(C(=O)O)c(Nc2ccc(C)cc2)c1F,-9.49% (inactive),–
O=C(NCCOC(=O)c1ccc(C(=O)OCCNC(=O)c2cccnc2)s1)c1cccnc1,-19.5% (inactive),–
CCc1cc2c(nc1CC)CCN(CC/C(C)=N/O[C@@H](C)c1cn([C@H](CO)Cc3ccccc3)nn1)C2,2.14% [at 11.4 µM] (inactive),–
COc1ccc(C(=O)NCS(=O)(=O)c2ccc(C)cc2)cc1,-15.2% (inactive),–
Cc1cnc(CNc2ncncc2-c2ccccc2C(F)(F)F)cn1,-18.3% (inactive),–
CC(=O)N(/N=C1\Sc2ccccc2C1=O)c1ccccc1C,14.4% (inactive),–
Cc1cc(-c2cccs2)nc(-n2cccc2)n1,–,14.1 µM (active)
COCCn1c(=O)c(C)nc2cnc(N3CCNCC3)nc21,-1.98% (inactive),–
COc1ccccc1NC(=O)C1=C(C)Nc2nc(-c3ccc(N(C)C)cc3)nn2C1c1ccncc1 (stereo not drawn),0.163% (inactive),–
CC(=O)OC[C@@H]1O[C@H](C/C=N\O[C@@H](C)c2cn([C@H](CO)Cc3ccccc3)nn2)C=C[C@@H]1OC(C)=O,6.63% [at 11.4 µM] (inactive) and -11.6% [at 11.4 µM] (inactive),–

SMILES,"activity, negative = inhibition",AC50
O=C(CNC(=O)c1cccs1)NCC(=O)OCc1ccc(Cl)cc1Cl,–,3.55 µM (active)
O=C(NC(NC(=S)Nc1cc(Cl)ccc1Cl)C(Cl)(Cl)Cl)c1ccco1 (stereo not drawn),–,11.2 µM (active)
O=C(CCN1CCN(c2ccccc2F)CC1)Nc1ccccc1F,–,11.2 µM (active)
COc1cccc(CNCCc2c[nH]c3ccccc23)c1OCc1ccccc1F,–,0.282 µM (active)
Cc1ccc(-n2cc(C(=O)c3ccc4ccccc4c3O)cn2)cc1,-1.3% (inactive),–
O=c1c(-c2cccs2)nc2cncnc2n1C1CC1,-6.01% (inactive),–
O=C(CSc1nnc(Cn2nnc3ccccc32)o1)Nc1cccc(Cl)c1,–,12.6 µM (active)
COC(=O)CSc1ccc2nnc(-c3ccc(F)cc3)n2n1,17.6% (inactive),–
Fc1cccc(NC(=S)NCCCN2CCOCC2)c1,–,7.94 µM (active)
CCOC(=O)CSc1nnc(Cc2cc(=O)[nH]c(=O)[nH]2)n1-c1cccc(OC)c1,0.419% (inactive),–
C[C@@H](N1CCOCC1)[C@@](O)(c1ccccc1)c1ccccn1,-15% [at 11.4 µM] (inactive),–
NC(N)=NNC(=O)C(=O)O,7.44% [at 11.4 µM] (inactive),–
O=C(N/N=C/c1ccco1)c1ccc(Br)o1,13.5% (inactive),–
Cc1cc(NC(=S)NC(=O)CC(C)C)ccc1Br,-0.0883% (inactive),–
Cc1cccc(CS(=O)(=O)Cc2ccc(C(=O)NCc3ccco3)o2)c1,9.08% (inactive),–
COc1cc(=O)n2c(n1)SCCC2,0.218% (inactive),–
O=C(O)C[C@H](Cc1ccccc1Cl)C(=O)O,-0.233% [at 11.4 µM] (inactive),–
C=CCOc1ccc(CNC(C)(C)CO)cc1OCC,–,1.41 µM (active)
CCn1ncc(C(=O)Nc2cc(C)on2)c1C,-2.48% (inactive),–
CN1CCCC[C@@H]1CCN1CCCCC1,-1.48% [at 11.4 µM] (inactive),–
CCN(CC)C(=O)COc1ccc(S(=O)(=O)N2CCOCC2)cc1,22.3% (inactive),–
Cc1ccccc1-c1cc(C(=O)n2cccn2)c2cc(Cl)ccc2n1,-13.5% (inactive),–
COc1ccc2c(c1OC)C(=O)N(C(C)C(=O)O)C2=O (stereo not drawn),25.2% (inactive),–
COC(=O)N1CCC[C@@]2(CCN(C(=O)Nc3ccccc3)C2)C1,4.3% (inactive),–

SMILES,"activity, negative = inhibition",AC50
Cc1ccccc1C(=O)c1cccn1CC(=O)NCc1ccco1,-27.2% (inactive),–
NS(=O)(=O)c1ccc(CNC(=O)/C=C/c2c(Cl)cccc2Cl)cc1,-21.5% (inactive),–
O=C(OC(C(=O)NC1CCCC1)c1ccncc1)C1=Cc2ccccc2OC1 (stereo not drawn),0.043% (inactive),–
O=C(SCc1cccc2ccccc12)c1ccc(Cl)cc1,-11.2% [at 11.4 µM] (inactive),–
COC(=O)c1[nH]c2ccc(Br)cc2c1NC(=O)Oc1ccccc1,-5.73% (inactive),–
Cc1cc(Cl)ccc1NC(=O)CN1CCC(C(O)(c2ccccc2)c2ccccc2)CC1,–,14.1 µM (active)
CC(C)(C)c1ccc(O)c(CN(Cc2c(O)ccc3ccccc23)C2CCCCC2)c1,–,0.794 µM (active)
CCC(=O)Nc1cccc(NC(=O)CSc2nnnn2Cc2ccccc2)c1,-19.3% (inactive),–
COCCn1c(=O)c(-c2cccs2)nc2cnc(OC)nc21,-9.81% (inactive),–
c1ccc(NN(Cc2cnccn2)c2ccccc2)cc1,-16.2% [at 11.4 µM] (inactive),–
CCCCNC(=O)C1CC(=O)N(CCC(C)C)C1 (stereo not drawn),0.785% (inactive),–
Cn1cccc1C(=O)N1CCC[C@@]2(CCN(Cc3cc(C(F)(F)F)cc(C(F)(F)F)c3)C2)C1,–,3.98 µM (active)
COC(=O)[C@@]1(Cc2ccc(F)cc2)[C@H]2c3cc(C(=O)N4CCCC4)n(CCCNc4ncc(C(F)(F)F)cc4Cl)c3C[C@H]2CN1C(=O)c1ccccc1,3.6% (inactive),–
CN(C)c1ccc(-c2nc(NCc3cccnc3)c3ccccc3n2)cc1,–,7.94 µM (active)
CN1CCN(c2ncc3nc(-c4cccs4)c(=O)n(Cc4cccs4)c3n2)CC1,-8.7% (inactive),–
O=C(/C=C/c1ccccc1)NNC(=O)c1cccnc1,-3.07% (inactive),–
COCC(=O)N1CCC[C@@]2(CCN(Cc3ccc(C#N)cc3)C2)C1,-8.83% (inactive),–
Cc1nc(NS(=O)(=O)c2ccc(Br)cc2)c2c3c(sc2n1)CCC3,-1.48% (inactive),–
Cc1cnc(NC(=O)CCCc2nc3ccccc3s2)s1,-11% (inactive),–
Cc1ccc(N=Cc2nc(/C=C/c3cccc([N+](=O)[O-])c3)oc2O)cc1,5.21% (inactive),–
O=S(=O)(O)c1cc(O)c2c(O)c(N=Nc3cccc4ccccc34)c(S(=O)(=O)O)cc2c1,-16% [at 11.4 µM] (inactive),–

# From PubChem BioAssay AID1851 (National Center for Advancing Translational Sciences (NCATS), 2009)
